Measured values from ChEMBL document CHEMBL1961873, “Compounds: GSK PKIS; Assays: Nanosyn kinase panel” (2012).

Key:
[1] = molecular target: Ribosomal protein S6 kinase alpha-6 (Homo sapiens) (UniProt Q9UK32); conditions: at 1 µM;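 further: each value is a mean inhibition of RSK4 from a GSK PKIS panel screen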
[2] = molecular target: T1, Serine/threonine-protein kinase Sgk1 (Homo sapiens) (UniProt O00141); conditions: at 0.1 µM
T1 sequence (whole entry): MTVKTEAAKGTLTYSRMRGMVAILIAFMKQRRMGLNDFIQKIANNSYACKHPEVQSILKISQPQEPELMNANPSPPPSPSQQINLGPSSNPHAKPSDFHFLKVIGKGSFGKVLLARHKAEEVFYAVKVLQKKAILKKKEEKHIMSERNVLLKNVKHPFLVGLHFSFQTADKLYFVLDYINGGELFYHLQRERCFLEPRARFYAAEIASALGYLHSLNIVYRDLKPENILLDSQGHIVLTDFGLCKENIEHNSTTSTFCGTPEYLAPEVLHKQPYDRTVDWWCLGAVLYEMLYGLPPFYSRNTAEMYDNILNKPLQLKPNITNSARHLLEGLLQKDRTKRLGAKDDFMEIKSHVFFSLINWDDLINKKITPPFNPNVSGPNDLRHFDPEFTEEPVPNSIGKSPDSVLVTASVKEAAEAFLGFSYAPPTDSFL

[3] = molecular target: T1, Serine/threonine-protein kinase Sgk1 (Homo sapiens); conditions: at 1 µM
[4] = molecular target: T2, Serine/threonine-protein kinase Sgk2 (Homo sapiens) (UniProt Q9HBY8); conditions: at 0.1 µM
T2 sequence (whole entry): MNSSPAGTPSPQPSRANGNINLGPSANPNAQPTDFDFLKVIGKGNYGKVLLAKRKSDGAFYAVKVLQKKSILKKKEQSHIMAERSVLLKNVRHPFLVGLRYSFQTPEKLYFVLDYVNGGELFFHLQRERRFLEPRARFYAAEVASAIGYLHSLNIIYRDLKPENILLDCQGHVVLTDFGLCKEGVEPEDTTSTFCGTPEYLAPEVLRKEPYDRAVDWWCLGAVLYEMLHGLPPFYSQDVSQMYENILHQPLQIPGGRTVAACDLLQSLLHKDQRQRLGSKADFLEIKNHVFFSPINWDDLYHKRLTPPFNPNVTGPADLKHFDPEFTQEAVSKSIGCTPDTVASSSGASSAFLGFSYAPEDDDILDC

[5] = molecular target: T2, Serine/threonine-protein kinase Sgk2 (Homo sapiens); conditions: at 1 µM
[6] = molecular target: T3, Serine/threonine-protein kinase Sgk3 (Homo sapiens) (UniProt Q96BR1); conditions: at 0.1 µM
T3 sequence (whole entry): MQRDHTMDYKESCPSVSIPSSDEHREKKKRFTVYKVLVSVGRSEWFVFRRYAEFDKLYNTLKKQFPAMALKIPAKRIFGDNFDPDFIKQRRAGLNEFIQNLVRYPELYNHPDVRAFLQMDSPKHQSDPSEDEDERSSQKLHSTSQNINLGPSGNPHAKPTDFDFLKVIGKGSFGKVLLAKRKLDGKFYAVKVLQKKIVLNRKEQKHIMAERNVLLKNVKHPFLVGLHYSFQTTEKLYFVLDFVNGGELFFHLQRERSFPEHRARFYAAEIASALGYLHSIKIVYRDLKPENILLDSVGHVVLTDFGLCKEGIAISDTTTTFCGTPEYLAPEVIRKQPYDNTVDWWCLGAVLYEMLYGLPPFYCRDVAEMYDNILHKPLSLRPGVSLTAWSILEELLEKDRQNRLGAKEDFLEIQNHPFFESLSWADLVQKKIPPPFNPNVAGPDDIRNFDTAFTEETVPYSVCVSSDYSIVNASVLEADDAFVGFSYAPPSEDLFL

[7] = molecular target: T3, Serine/threonine-protein kinase Sgk3 (Homo sapiens); conditions: at 1 µM
[8] = molecular target: 5'-AMP-activated protein kinase catalytic subunit alpha-1 (Homo sapiens) (UniProt Q13131); conditions: at 0.1 µM
[9] = molecular target: 5'-AMP-activated protein kinase catalytic subunit alpha-1 (Homo sapiens) (UniProt Q13131); conditions: at 1 µM
[10] = molecular target: 5'-AMP-activated protein kinase catalytic subunit alpha-2 (Homo sapiens) (UniProt P54646); conditions: at 0.1 µM
[11] = molecular target: 5'-AMP-activated protein kinase catalytic subunit alpha-2 (Homo sapiens) (UniProt P54646); conditions: at 1 µM
[12] = molecular target: T4, NUAK family SNF1-like kinase 1 (Homo sapiens) (UniProt O60285); conditions: at 0.1 µM
T4 sequence (whole entry): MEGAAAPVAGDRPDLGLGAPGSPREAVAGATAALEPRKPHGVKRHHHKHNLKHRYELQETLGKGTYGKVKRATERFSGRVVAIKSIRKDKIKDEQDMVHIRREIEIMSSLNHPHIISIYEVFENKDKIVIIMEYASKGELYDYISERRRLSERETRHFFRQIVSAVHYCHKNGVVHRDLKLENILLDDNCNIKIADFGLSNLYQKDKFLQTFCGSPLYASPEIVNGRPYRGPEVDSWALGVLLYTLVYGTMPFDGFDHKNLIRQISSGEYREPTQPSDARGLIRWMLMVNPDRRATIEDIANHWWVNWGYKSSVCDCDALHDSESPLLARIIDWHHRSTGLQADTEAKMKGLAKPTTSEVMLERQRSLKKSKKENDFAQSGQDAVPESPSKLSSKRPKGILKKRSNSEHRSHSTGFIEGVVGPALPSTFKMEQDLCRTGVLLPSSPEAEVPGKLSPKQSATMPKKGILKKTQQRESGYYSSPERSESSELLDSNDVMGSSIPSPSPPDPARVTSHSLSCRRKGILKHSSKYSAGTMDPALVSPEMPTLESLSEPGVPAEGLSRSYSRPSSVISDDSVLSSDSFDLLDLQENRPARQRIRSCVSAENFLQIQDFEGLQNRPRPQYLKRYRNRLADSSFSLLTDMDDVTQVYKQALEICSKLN

[13] = molecular target: T4, NUAK family SNF1-like kinase 1 (Homo sapiens); conditions: at 1 µM
[14] = molecular target: T5, Serine/threonine-protein kinase BRSK1 (Homo sapiens) (UniProt Q8TDC3); conditions: at 0.1 µM
T5 sequence (whole entry): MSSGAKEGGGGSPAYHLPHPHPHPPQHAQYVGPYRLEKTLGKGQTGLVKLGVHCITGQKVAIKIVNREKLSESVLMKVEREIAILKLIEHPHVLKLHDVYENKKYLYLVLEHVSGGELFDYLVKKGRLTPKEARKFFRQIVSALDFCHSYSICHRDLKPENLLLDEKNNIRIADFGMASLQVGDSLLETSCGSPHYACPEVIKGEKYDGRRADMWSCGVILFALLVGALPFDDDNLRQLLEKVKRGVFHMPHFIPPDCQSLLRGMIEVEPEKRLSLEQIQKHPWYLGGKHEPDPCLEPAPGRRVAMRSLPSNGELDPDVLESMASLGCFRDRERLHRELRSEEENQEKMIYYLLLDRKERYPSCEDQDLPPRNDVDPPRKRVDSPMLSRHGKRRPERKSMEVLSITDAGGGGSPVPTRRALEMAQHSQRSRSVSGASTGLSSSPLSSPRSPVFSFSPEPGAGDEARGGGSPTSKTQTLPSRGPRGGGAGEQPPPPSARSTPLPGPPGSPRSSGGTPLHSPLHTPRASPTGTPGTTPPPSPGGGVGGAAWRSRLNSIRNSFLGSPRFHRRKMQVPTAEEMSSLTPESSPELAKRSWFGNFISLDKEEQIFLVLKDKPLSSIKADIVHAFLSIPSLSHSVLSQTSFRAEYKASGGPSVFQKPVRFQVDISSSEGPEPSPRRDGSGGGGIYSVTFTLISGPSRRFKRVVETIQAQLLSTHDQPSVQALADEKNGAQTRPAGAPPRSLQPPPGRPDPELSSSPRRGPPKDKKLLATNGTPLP

[15] = molecular target: T5, Serine/threonine-protein kinase BRSK1 (Homo sapiens); conditions: at 1 µM
[16] = molecular target: T6, Serine/threonine-protein kinase BRSK2 (Homo sapiens) (UniProt Q8IWQ3); conditions: at 0.1 µM
T6 sequence (whole entry): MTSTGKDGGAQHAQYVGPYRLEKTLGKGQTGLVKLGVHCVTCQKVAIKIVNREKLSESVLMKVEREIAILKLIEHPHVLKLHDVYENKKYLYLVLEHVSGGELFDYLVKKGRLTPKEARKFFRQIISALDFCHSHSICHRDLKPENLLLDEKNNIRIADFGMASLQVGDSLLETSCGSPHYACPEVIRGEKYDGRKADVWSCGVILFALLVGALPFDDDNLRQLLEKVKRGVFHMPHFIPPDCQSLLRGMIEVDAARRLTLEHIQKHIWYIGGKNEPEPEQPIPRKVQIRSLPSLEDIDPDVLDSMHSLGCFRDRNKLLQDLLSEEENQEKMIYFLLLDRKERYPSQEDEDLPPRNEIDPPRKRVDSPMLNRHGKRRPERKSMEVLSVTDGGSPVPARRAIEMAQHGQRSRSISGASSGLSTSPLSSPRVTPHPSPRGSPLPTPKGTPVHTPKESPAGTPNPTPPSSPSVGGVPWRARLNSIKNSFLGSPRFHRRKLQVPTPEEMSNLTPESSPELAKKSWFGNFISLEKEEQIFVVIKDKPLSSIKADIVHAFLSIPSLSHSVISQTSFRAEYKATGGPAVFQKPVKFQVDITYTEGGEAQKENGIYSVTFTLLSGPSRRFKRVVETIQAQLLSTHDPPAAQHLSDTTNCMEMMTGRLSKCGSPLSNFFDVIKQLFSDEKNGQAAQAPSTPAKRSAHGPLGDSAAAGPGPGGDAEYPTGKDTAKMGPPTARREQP

[17] = molecular target: T6, Serine/threonine-protein kinase BRSK2 (Homo sapiens); conditions: at 1 µM
[18] = molecular target: Calcium/calmodulin-dependent protein kinase type 1D (Homo sapiens) (UniProt Q8IU85); conditions: at 0.1 µM
[19] = molecular target: Calcium/calmodulin-dependent protein kinase type 1D (Homo sapiens) (UniProt Q8IU85); conditions: at 1 µM
[20] = molecular target: Calcium/calmodulin-dependent protein kinase type II subunit alpha (Homo sapiens) (UniProt Q9UQM7); conditions: at 0.1 µM;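 further: reported values are averages (mean inhibition of CAMK2A)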
Sequence of Calcium/calmodulin-dependent protein kinase type II subunit alpha (Homo sapiens) (Q9UQM7 whole entry): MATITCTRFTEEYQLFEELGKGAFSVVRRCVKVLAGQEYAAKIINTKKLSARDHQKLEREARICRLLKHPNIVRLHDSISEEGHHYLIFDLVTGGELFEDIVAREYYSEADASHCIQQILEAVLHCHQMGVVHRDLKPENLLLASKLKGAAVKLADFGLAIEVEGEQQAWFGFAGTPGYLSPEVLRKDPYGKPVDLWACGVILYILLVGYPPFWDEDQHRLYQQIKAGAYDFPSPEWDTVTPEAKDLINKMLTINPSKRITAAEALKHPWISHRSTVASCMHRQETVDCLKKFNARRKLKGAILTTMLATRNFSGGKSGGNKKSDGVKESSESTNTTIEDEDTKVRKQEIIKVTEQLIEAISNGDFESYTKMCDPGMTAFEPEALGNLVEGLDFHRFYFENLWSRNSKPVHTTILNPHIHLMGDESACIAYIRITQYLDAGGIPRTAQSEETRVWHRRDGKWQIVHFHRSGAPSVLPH

Sequence of 5'-AMP-activated protein kinase catalytic subunit alpha-1 (Homo sapiens) (Q13131 whole entry, looked up): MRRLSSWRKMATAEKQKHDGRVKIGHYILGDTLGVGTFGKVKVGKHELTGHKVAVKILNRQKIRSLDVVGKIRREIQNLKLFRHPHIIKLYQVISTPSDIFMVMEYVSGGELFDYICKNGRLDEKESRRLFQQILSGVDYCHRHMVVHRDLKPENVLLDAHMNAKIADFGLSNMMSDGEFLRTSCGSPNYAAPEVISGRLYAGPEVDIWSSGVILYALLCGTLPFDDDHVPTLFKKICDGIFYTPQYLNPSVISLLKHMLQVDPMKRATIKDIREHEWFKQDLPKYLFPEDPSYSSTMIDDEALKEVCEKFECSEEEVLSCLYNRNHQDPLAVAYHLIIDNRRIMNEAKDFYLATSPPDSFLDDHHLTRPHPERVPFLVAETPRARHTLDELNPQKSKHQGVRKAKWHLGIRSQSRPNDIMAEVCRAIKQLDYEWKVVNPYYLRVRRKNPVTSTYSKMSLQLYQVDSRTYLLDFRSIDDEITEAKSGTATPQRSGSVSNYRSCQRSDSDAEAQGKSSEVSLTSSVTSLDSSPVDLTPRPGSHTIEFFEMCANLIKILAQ
Sequence of Calcium/calmodulin-dependent protein kinase type 1D (Homo sapiens) (Q8IU85 whole entry, looked up): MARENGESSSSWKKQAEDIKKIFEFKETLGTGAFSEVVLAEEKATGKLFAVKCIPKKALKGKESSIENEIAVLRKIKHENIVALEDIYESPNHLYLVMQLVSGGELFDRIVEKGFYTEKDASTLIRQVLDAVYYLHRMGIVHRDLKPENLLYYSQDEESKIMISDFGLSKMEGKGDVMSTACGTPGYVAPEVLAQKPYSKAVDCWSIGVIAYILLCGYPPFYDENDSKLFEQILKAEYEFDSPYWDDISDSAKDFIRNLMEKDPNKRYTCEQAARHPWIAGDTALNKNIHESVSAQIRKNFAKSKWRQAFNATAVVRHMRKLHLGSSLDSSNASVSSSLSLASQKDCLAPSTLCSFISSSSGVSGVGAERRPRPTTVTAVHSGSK
Sequence of 5'-AMP-activated protein kinase catalytic subunit alpha-2 (Homo sapiens) (P54646 whole entry, looked up): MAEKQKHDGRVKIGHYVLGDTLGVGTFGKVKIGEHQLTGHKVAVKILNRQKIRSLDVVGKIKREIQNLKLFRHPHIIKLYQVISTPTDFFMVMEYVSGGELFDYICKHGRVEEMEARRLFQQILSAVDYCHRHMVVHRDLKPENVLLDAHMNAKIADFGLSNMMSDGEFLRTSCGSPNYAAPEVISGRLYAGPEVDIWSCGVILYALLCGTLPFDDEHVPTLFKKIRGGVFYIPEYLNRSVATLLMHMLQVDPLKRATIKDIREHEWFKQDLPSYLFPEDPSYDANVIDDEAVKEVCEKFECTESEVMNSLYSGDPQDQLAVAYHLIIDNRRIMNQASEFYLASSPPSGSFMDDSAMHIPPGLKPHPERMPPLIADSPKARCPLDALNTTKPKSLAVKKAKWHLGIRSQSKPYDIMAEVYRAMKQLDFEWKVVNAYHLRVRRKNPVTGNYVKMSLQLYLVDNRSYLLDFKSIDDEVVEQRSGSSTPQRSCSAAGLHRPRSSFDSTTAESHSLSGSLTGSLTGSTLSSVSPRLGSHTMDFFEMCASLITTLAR
Sequence of Ribosomal protein S6 kinase alpha-6 (Homo sapiens) (Q9UK32 whole entry): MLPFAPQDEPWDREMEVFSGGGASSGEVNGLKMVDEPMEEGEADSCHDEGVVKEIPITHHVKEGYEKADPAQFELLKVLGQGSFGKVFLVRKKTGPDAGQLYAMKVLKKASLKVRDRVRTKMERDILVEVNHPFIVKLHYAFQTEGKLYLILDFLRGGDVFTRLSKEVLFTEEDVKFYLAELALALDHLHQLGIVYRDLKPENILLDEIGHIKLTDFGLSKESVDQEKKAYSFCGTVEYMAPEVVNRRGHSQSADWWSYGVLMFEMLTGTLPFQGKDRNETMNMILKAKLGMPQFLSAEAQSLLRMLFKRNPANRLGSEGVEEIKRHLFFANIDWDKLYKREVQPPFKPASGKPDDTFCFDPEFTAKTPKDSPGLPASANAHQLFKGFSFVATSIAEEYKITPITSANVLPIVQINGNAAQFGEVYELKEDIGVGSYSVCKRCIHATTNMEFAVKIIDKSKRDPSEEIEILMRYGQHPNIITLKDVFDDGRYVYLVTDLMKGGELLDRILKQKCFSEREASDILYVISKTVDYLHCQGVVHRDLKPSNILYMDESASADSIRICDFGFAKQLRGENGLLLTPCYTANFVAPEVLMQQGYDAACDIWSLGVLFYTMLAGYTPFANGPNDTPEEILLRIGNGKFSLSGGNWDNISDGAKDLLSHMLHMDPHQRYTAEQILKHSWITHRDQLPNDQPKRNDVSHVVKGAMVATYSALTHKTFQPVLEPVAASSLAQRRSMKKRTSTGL

Compound	inhibition [1] [%]	inhibition [2] [%]	inhibition [3] [%]	inhibition [4] [%]	inhibition [5] [%]	inhibition [6] [%]	inhibition [7] [%]	inhibition [8] [%]	inhibition [9] [%]	inhibition [10] [%]	inhibition [11] [%]	inhibition [12] [%]	inhibition [13] [%]	inhibition [14] [%]	inhibition [15] [%]	inhibition [16] [%]	inhibition [17] [%]	inhibition [18] [%]	inhibition [19] [%]	inhibition [20] [%]
CS(=O)(=O)CCNCc1ccc(-c2ccc3ncnc(Nc4ccc(OCc5cccc(F)c5)c(C(F)(F)F)c4)c3c2)o1	0.81	3.21	3.35	1.66	2.48	3.28	4.67	2.01	3.32	3.2	3.63	2.03	0.5	-0.9	-1.79	1.37	3.52	-0.13	0.72	3.67
Fc1cccc(COc2ccc(Nc3ncnc4sc(-c5cccs5)cc34)cc2Cl)c1	0.4	1.05	0.86	0.37	0.66	0.04	-0.58	0.51	0.48	2.89	0.62	4.02	7.65	0.56	-0.44	0.22	1.9	-1.31	0.18	-3
Cc1cc(O)cc(C)c1/C=C/c1cncc(-c2nn[nH]n2)c1	0.92	3.17	2.09	-1.45	1.25	1.96	3.83	3.54	3.56	3.69	4.51	3.07	5.08	3.46	19.2	2.49	13.2	0.18	-0.55	6.31
c1cnn2ncc(-c3ccnc(Nc4ccc5c(c4)OCCO5)n3)c2c1	9.17	2.25	7.34	6.82	1.72	2.27	-0.29	4.61	11.6	1.53	12.6	52.8	83.2	0.46	6.78	2.51	9.28	1.5	5.85	5.45
COc1cc(C)c(NC(=O)CN(C)C)cc1Nc1nc(Nc2cccc(F)c2C(N)=O)c2cc[nH]c2n1	23.1	1.87	-1.3	1.44	0.65	0.69	0.16	1.03	0.78	1.06	4.27	-0.32	4.12	1.09	0.73	0.37	-2.24	2.17	16.7	3.26
CC(=O)Nc1cccc(C#Cc2cncnc2Nc2ccc(OCc3cccc(F)c3)c(Cl)c2)n1	-0.14	1.53	5.43	1.09	-1	2.07	4.12	-0.86	3.32	-1.09	-0.66	2.57	1.97	-1.43	5.34	1.19	5.79	0.41	0.25	0.69
